Six1-Eya2 inh = qHTS Assay for Inhibitors of the Six1/Eya2 Interaction; AlphaScreen GST-Six1/His-Eya2 binding, biochemical; active compounds read low; AID 651725, 2012; activity change, % (no concentration beside the values); actives 0.56% (n = 360,000); note: % is set by controls: 0 for no effect and ±100 for the full control effect
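AlphaScreen luminescence read after one hour at 37 °C in darkness. Pin-transferred compounds met GST-Six1 and His-Eya2 protein (5X stock 250 nM/500 nM) plus glutathione donor and Ni-chelate acceptor beads (5X, 50 ug/mL).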
Menin-MLL TR inh = qHTS Assay for Inhibitors Targeting the Menin-MLL Interaction in MLL Related Leukemias: Competition With Texas Red Labeled MLL-derived Mutant Peptide. AID 1768, 2009. actives 0.23% (n = 270,000). Menin + Texas Red MLL mutant peptide, fluorescence polarization. Potency, µM (series often up to 61.6 µM), without a hit: top-dose FP activity change, negative = inhibition, hits mostly inhibitors; active = well fitted inhibition curve with a large enough effect in the polarisation, with a control signal flat, not every such curve was filed as active; inconclusive = small, poorly fitted or top-dose-only effect, or effect the other way, or a change in a side signal; inactive = no such curve, though single readings can be large or run the other way; the % refers to the polarisation; note: potency is the fitted concentration of half-maximal effect; % of control where 0% means no effect
Menin-MLL FL inh = qHTS Assay for Inhibitors Targeting the Menin-MLL Interaction in MLL Related Leukemias: Competition With Fluorescein Labeled MLL-derived Peptide. FP activity change, % at 61.4 µM. Fluorescence polarization, fluorescein-MLL peptide displacement from menin. 290,000 tested, under 10 active. AID 1766, 2009; active = well fitted curve in the direction sought with a large enough effect in the polarisation, not every such curve was filed as active; inconclusive = small, poorly fitted or top-dose-only effect, or effect the other way, or a change in a side signal; inactive = no such curve, though single readings can be large or run the other way; the % refers to the polarisation; note: % of control where 0% means no effect
GLS inh = qHTS for Inhibitors of Glutaminase (GLS); GLS enzymatic activity, qHTS titration; actives 0.21% (n = 410,000); Potency, µM (top dose mostly 45.5 µM), inactives show at the highest dose activity change, negative = inhibition, actives largely listed as inhibitors; Glutaminase kidney isoform, mitochondrial (Homo sapiens), O94925; active = well fitted inhibition curve with a large enough effect; inconclusive = small, poorly fitted or top-dose-only effect, or another doubt; inactive = no such curve, though single readings can be large or run the other way; note: potency is the fitted concentration of half-maximal effect; % is set by controls: 0 for no effect and ±100 for the full control effect
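Enzyme dispensed in phosphate buffer (45 mM, pH 8.2, 0.02% Tween-20), compounds pinned in, then 1 mM L-glutamine solution and the glutamate oxidase–HRP–Amplex Red mix added; fluorescence read immediately and again after 30 min at room temperature.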
CXXC DNA block = qHTS Fluorescence Polarization Assay for Inhibitors of MLL CXXC domain - DNA interaction; AID 2662, 2010; Potency, µM (titrated, usually from 115 µM), inactives show at the top dose activity change, negative = inhibition, usual class: inhibitors; MLL-CXXC / FITC-HOXA9 DNA fluorescence polarization; actives 0.037% (n = 290,000); active = well fitted inhibition curve with a large enough effect in the polarisation, with a control signal flat, not every such curve was filed as active; inconclusive = small, poorly fitted or top-dose-only effect, or effect the other way, or a change in a side signal; inactive = no such curve, though single readings can be large or run the other way; the % refers to the polarisation; note: potency is the fitted concentration of half-maximal effect
Target sequence (Q03164 whole entry, looked up, the tested form may be a part): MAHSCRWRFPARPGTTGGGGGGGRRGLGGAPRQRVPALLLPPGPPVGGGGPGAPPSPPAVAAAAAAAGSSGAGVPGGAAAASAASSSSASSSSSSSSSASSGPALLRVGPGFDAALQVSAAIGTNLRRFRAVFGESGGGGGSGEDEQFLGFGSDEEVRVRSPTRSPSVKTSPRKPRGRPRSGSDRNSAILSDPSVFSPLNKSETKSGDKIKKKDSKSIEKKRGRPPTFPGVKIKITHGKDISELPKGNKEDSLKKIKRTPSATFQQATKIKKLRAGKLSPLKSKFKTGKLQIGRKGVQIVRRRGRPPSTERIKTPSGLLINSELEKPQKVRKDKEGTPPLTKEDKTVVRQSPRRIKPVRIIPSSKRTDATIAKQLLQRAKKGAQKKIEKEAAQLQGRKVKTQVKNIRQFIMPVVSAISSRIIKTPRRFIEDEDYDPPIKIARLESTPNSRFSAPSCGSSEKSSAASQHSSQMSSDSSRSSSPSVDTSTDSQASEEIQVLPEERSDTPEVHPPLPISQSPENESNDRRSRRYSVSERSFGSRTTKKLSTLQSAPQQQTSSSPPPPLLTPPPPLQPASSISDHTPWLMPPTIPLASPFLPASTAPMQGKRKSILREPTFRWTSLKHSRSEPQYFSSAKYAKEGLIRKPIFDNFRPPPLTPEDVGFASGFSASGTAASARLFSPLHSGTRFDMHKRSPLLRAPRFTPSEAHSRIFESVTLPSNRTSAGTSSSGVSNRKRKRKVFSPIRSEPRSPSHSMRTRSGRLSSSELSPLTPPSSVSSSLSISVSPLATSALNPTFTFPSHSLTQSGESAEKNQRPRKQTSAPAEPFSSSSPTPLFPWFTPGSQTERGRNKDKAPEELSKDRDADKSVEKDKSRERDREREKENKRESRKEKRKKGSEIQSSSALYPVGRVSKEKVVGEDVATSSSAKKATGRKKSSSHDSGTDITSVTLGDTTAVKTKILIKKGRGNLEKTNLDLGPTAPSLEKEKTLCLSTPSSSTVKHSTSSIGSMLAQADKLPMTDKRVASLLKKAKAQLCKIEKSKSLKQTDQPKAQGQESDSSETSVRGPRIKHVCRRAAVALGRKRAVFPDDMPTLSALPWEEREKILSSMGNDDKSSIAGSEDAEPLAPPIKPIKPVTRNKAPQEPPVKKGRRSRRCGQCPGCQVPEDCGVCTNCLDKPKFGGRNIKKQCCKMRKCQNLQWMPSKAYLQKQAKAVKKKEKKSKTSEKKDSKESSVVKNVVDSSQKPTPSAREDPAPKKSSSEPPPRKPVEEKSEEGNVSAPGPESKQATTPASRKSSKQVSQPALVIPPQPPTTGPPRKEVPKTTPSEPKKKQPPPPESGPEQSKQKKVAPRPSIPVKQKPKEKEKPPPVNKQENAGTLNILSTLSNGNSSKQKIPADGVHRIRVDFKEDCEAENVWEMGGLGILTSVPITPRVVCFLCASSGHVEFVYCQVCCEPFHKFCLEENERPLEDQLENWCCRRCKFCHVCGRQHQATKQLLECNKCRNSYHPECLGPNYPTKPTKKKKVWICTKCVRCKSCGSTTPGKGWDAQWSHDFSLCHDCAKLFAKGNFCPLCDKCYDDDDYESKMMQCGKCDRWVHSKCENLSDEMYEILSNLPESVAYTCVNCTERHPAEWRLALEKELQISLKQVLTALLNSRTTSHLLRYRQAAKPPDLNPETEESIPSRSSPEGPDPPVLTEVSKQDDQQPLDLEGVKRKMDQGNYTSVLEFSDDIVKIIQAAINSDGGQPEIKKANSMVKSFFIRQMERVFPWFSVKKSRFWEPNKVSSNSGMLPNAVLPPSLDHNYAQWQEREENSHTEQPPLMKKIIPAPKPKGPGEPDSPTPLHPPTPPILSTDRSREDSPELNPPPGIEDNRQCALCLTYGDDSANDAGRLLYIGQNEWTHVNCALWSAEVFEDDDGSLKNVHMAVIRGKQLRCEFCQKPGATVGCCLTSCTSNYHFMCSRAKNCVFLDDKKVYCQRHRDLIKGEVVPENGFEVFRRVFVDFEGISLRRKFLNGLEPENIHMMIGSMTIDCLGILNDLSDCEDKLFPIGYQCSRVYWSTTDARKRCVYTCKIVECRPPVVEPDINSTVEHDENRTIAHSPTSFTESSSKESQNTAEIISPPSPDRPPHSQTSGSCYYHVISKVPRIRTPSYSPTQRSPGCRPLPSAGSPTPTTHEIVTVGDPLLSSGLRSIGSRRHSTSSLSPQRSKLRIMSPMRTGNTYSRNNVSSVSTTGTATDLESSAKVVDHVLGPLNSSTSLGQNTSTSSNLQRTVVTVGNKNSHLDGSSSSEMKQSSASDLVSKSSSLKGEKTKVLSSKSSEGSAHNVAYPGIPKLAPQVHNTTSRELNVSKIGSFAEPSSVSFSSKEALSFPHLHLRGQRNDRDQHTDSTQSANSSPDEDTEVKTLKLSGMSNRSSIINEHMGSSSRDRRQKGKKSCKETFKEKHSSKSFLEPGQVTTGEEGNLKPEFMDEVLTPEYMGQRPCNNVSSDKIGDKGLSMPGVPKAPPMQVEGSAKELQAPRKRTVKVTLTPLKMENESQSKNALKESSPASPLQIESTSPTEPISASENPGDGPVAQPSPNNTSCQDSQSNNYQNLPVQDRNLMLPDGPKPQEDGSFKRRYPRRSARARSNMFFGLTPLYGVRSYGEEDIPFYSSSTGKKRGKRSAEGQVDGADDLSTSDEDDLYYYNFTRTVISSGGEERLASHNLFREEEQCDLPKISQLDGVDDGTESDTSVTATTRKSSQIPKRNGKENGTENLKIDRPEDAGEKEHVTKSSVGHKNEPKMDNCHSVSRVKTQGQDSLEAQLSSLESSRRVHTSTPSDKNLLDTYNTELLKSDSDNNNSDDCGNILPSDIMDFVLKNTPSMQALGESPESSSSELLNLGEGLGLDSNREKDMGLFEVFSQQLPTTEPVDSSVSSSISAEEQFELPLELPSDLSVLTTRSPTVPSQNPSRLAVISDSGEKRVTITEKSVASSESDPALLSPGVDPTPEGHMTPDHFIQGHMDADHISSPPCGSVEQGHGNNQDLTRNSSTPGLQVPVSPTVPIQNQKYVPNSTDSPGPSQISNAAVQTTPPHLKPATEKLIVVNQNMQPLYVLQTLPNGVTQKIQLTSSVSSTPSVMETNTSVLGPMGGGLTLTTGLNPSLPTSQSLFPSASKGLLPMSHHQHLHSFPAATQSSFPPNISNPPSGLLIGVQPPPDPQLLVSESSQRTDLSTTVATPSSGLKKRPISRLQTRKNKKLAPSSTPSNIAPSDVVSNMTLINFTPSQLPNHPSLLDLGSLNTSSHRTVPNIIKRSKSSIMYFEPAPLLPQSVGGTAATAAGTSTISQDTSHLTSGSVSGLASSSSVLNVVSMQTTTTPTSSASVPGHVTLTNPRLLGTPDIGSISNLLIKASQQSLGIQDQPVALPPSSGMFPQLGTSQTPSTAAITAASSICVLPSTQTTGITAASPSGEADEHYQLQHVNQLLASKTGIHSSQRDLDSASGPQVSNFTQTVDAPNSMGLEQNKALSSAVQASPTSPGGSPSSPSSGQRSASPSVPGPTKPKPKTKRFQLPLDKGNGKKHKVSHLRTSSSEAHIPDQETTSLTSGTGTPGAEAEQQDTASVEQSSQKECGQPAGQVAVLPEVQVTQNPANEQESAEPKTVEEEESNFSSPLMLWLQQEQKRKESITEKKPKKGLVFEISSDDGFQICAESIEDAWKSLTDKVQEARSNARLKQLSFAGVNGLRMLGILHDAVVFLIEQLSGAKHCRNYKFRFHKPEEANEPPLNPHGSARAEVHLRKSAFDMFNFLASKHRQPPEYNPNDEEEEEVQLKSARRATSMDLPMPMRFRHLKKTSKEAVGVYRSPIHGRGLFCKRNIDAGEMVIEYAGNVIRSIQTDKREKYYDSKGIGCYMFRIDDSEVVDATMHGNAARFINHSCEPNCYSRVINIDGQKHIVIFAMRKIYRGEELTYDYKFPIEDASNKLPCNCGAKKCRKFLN
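Steps: dispense CXXC domain solution (7 uM) → pin compounds or unlabeled HOX-A9 DNA control → 5 min ambient → add FLSN-HOX-A9 solution (50 nM) → spin → 30 min ambient → fluorescence polarization. Tris pH 7.5/NaCl/DTT/BSA buffer.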
CtBP-E1A blk = qHTS Assay for Inhibitors of the CtBP/E1A Interaction; CtBP / adenovirus E1A interaction (AlphaScreen); AlphaScreen GST-E1A/His-CtBP binding, 1536-well; active compounds read low; activity change, % (concentration not given with the values); actives 0.49% (n = 340,000); AID 651724, 2012; note: % is set by controls: 0 for no effect and ±100 for the full control effect
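Homogeneous bead-based format: GST-tagged E1A captured on glutathione donor beads, His-tagged CtBP on nickel acceptor beads; compounds precede bead addition by 2 h at 37 °C.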
* marks the source's active call; other numbers are inactive results; [ ] = remark or other dose. An excerpt weighted towards active compounds, which were near 0.83% of everything screened. Cut-off read from the data, not from the text of the source, unless noted: active = activity change below about -65%; inconclusive = mostly about -30% to -63%; inactive = weaker than that.

`Cc1ccc(NC(=O)C2CCCN(S(=O)(=O)c3ccc4c(c3)CCCC(=O)N4)C2)cc1Cl` (centres undefined) gave GLS inh 4%.
`CC(=NNC(=S)N1CC2CCC(CC2)C1)c1ccncn1` gave Six1-Eya2 inh inconclusive, GLS inh 14% and CtBP-E1A blk -96*.
Screening CO/N=C(/C(=O)N[C@@H]1C(=O)N2C(C(=O)O)=C(CSc3nnnn3C)CS[C@H]12)c1csc(N)n1 returned Menin-MLL TR inh -2%, Menin-MLL FL inh 4, GLS inh 2% and CXXC DNA block -5%.
Cc1onc(-c2ccccc2)c1C(=O)NC(=S)NNC(=O)c1ccccc1O was read as Six1-Eya2 inh -85*, Menin-MLL TR inh inconclusive, GLS inh 3%, CXXC DNA block 7% and CtBP-E1A blk 7.
CC#CC[C@@H](C)[C@@H](O)/C=C/[C@H]1[C@H]2c3cccc(CCCC(=O)O)c3O[C@H]2C[C@@H]1O was read as GLS inh 13%.
CN1CCc2c(sc3c2C(=O)NC(c2ccccn2)N3)C1 (centres undefined) was read as Six1-Eya2 inh -67*, Menin-MLL TR inh inconclusive, Menin-MLL FL inh inconclusive, GLS inh 2%, CXXC DNA block inconclusive and CtBP-E1A blk inconclusive.
COc1ccccc1N1CCN(Cc2ccc(O)c3ncccc23)CC1 was read as Six1-Eya2 inh -91*, Menin-MLL FL inh 2, GLS inh 18%, CXXC DNA block inconclusive and CtBP-E1A blk -90*.
COc1ccc(NC(=O)CN2C(=O)COc3ccc(S(=O)(=O)N4CCCCC4)cc32)c(OC)c1 was read as Six1-Eya2 inh -1, Menin-MLL TR inh 0%, Menin-MLL FL inh -3, GLS inh 11%, CXXC DNA block -2% and CtBP-E1A blk -7.
`Cc1cc(C)c(S(=O)(=O)NCC(c2ccco2)S(=O)(=O)c2cccs2)c(C)c1` (centres undefined) gave GLS inh 3%.
`O=P(O)(O)C(O)(Cc1cnc2ccccn12)P(=O)(O)O` gave GLS inh 2%.
O=C(O)COc1ccccc1/C=N/NC(=O)c1cc(-c2ccccc2)nc2ccccc12 was read as Six1-Eya2 inh -29, Menin-MLL FL inh -1, GLS inh 0%, CXXC DNA block -15% and CtBP-E1A blk -26.
For Cc1ccccc1-c1nn(-c2ccc(F)cc2F)cc1CNCCCN(C)C the results were Six1-Eya2 inh 1, Menin-MLL TR inh 1%, Menin-MLL FL inh 0, GLS inh 10µM*, CXXC DNA block -15% and CtBP-E1A blk -6.
Screening C/C=C(\C)C(=O)NCCN1C2=NC[C@H](C(C)C)N2C[C@@H]1Cc1ccc(OC)cc1 returned Six1-Eya2 inh -72*, Menin-MLL TR inh inconclusive, Menin-MLL FL inh -7, GLS inh -4%, CXXC DNA block -5% and CtBP-E1A blk -70*.
Screening Cc1cccc(-c2nc3ccccc3c(=O)n2NC(=O)/C=C/c2ccc([N+](=O)[O-])cc2)c1 returned Six1-Eya2 inh -8, Menin-MLL TR inh inconclusive, Menin-MLL FL inh 3, GLS inh 2%, CXXC DNA block 1% and CtBP-E1A blk -81*.
`CCOC(=O)C(CS)NCCN[C@@H](CS)C(=O)OCC` (some centres undefined) gave Menin-MLL TR inh -2%, Menin-MLL FL inh -4, GLS inh 4% and CXXC DNA block 1%.
`Cc1ccc(C2=NN=C(NC(=O)CSc3nnc4c5ccccc5n(C)c4n3)SC2)cc1` gave Six1-Eya2 inh -72*, Menin-MLL TR inh 3%, Menin-MLL FL inh 2, GLS inh 3%, CXXC DNA block 3% and CtBP-E1A blk inconclusive.
Oc1ccc(/C=N/Nc2nc(-c3cccnc3)nc3ccccc23)c(O)c1 was read as Six1-Eya2 inh -67*, Menin-MLL FL inh inconclusive, GLS inh 30%, CXXC DNA block 20% and CtBP-E1A blk -79*.
`COc1ccc(N2CCN(C(CNS(=O)(=O)c3ccc(OC)c(C)c3)c3ccco3)CC2)cc1` (centres undefined) gave GLS inh 10%.
Screening O=C(CC1SC(=O)N(c2ccccc2)C1=O)Nc1ccccc1 (centres undefined) returned Six1-Eya2 inh -1, Menin-MLL TR inh 28%, Menin-MLL FL inh -1, GLS inh 35%, CXXC DNA block 31% and CtBP-E1A blk 4.
Screening Cc1nc2ccccc2oc1=O returned Menin-MLL TR inh -1% and Menin-MLL FL inh -2.
Screening Brc1ccccc1/C=N/Nc1ccc2ccccc2n1 returned Six1-Eya2 inh -6, Menin-MLL TR inh 13%, Menin-MLL FL inh 4, GLS inh 1%, CXXC DNA block inconclusive and CtBP-E1A blk 9.
Screening Clc1ccc(CNc2ccccc2NCc2ccc(Cl)nc2)cn1 returned Six1-Eya2 inh -20, Menin-MLL TR inh -1%, Menin-MLL FL inh -1, GLS inh 13µM*, CXXC DNA block -1% and CtBP-E1A blk 9.
Screening O=C(N/N=C/c1ccccn1)c1ccncc1 returned Six1-Eya2 inh -75*, Menin-MLL TR inh -7%, Menin-MLL FL inh 0, GLS inh -1% and CXXC DNA block 7%.
`COc1ccccc1C(=O)NCC(=O)N/N=C/c1cc(Br)ccc1OC(=O)/C=C\c1ccco1` gave Six1-Eya2 inh -74*, Menin-MLL TR inh -4%, Menin-MLL FL inh 21, GLS inh 6% and CXXC DNA block 16%.
`CCNC(=O)[C@@H]1CCCN1C(=O)[C@H](CCCN=C(N)N)NC(=O)[C@H](CC(C)C)NC(=O)[C@@H](Cc1c[nH]c2ccccc12)NC(=O)[C@H](Cc1ccc(O)cc1)NC(=O)[C@H](CO)NC(=O)[C@H](Cc1c[nH]c2ccccc12)NC(=O)[C@H](Cc1cnc[nH]1)NC(=O)[C@@H]1CCC(=O)N1` gave Menin-MLL TR inh -19%, Menin-MLL FL inh -1, GLS inh inconclusive and CXXC DNA block 2%.
For CCOc1ccc2c(c1)c(N=NC(=N)N)c(O)n2C the results were Six1-Eya2 inh -80*, Menin-MLL TR inh 1%, Menin-MLL FL inh 5, GLS inh 0%, CXXC DNA block 2% and CtBP-E1A blk inconclusive.
`Oc1ccc(-c2n[nH]c(=S)n2-c2ccc3c(c2)OCCO3)cc1` gave Six1-Eya2 inh 0, Menin-MLL TR inh -13%, Menin-MLL FL inh 3, GLS inh 2%, CXXC DNA block 19% and CtBP-E1A blk -7.
Screening C[C@@]12CCC(=O)C=C1C=CC1C2CC[C@]2(C)C1CC[C@@]21CCC(=O)O1 (some centres undefined) returned Menin-MLL TR inh -4%, Menin-MLL FL inh inconclusive, GLS inh 7% and CXXC DNA block 6%.
`Cc1ccc(NC2=C/C(=N/S(=O)(=O)c3cccs3)c3ccccc3C2=O)cc1` gave Six1-Eya2 inh inconclusive, Menin-MLL TR inh inconclusive, GLS inh 5%, CXXC DNA block -1% and CtBP-E1A blk -30.

Screening data deposited in PubChem BioAssay by National Center for Advancing Translational Sciences (NCATS).
